# Bioassay records: PubChem BioAssay, National Center for Advancing Translational Sciences (NCATS)
# Compounds with a hit are over-represented: about 14% of the library has one in this group of screens.
# LmPK inh = blocks Leishmania mexicana pyruvate kinase activity | Q27686 | purified LmPK, Kinase-Glo ATP luminescence, 1 h | Potency, µM (titrated, usually from 57.5 µM), without a hit: at the highest dose activity change, negative = inhibition, actives largely listed as inhibitors | hit rate 0.37% among 290,000 | AID 1721; further: potency means the concentration at half of the fitted maximal effect; on the % scale 0 is the no-effect control and ±100 the full control effect
# Target sequence (Q27686 whole entry, looked up): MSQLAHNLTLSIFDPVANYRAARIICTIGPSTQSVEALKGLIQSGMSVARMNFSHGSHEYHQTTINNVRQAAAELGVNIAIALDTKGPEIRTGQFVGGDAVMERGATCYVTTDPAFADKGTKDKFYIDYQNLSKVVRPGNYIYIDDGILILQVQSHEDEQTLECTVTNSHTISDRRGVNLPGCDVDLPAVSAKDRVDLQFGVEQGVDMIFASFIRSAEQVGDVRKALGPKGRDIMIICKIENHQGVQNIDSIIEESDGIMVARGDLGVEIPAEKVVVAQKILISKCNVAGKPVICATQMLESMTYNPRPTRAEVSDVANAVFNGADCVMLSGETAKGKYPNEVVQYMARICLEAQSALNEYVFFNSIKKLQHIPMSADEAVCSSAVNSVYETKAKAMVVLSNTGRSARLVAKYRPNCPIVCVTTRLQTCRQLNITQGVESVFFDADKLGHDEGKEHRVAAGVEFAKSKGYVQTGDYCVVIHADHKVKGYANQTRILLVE
#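 Purified LmPK (0.1 nM) with 0.5 mM PEP and 0.1 mM ADP in imidazole buffer pH 7.2 with MgCl2/KCl, 1 h at room temperature. ATP formed was read by luciferase luminescence and normalized to no-enzyme and uninhibited controls.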
# CHX counter = counter-screen hit for Shiga toxin inhibitors, cycloheximide. max response, %. hit rate 12% among 300,000. AID 2314. cell reporter, cycloheximide protein synthesis inhibition counterscreen; in the data active means max response mostly above about 13%, no sharp cut-off; inactive means mostly below about 14%; further: read at 38.3 µM for the half of the compounds with a filed dose; 0% is about no effect
# Shiga toxin inh = Shiga toxin inhibition | Vero cells, Shiga toxin protein synthesis inhibition reporter | inhibition, % at 38.7 µM | hit rate 9.2% among 290,000 | AID 2315; in the data active means inhibition mostly above about 28%, no sharp cut-off; inactive means mostly below about 43%; further: 0% is about no effect
# FBPA Giardia inh = inhibitors of Giardia lamblia fructose-1,6-bisphosphate aldolase; A8B2U2; purified Giardia FBPA; Potency, µM (top dose mostly 59.6 µM), inactives show top-dose activity, negative = inhibition, most hits filed as inhibitors; hit rate 0.71% among 290,000; AID 2451; further: potency means the concentration at half of the fitted maximal effect; on the % scale 0 is the no-effect control and ±100 the full control effect; nearly all actives have a fitted effect of over 55% in size
#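 40 nM FBPA preincubated 10 min at RT with compound (up to 57.5 uM final), then substrate plus GAPDH/TPI/NAD/arsenate coupling and diaphorase/resazurin added. Fluorescence read after 20 min at RT, 525/598 nm.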
# NS1 function inh = blocks influenza NS1 protein function | Potency, µM (top dose mostly 46.1 µM), for the others: at the highest dose activity, positive = more growth | hit rate 0.4% among 270,000; calls by dose curve; further: potency means the concentration at half of the fitted maximal effect; actives are rising curves; nearly all actives have a fitted effect of over 50% in size
#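 Compounds were scored for reversing the slow growth caused by influenza A NS1 in S. cerevisiae, measured by optical density at 600 nm. Assay medium contained 2% galactose at pH 6.0; NS1-free yeast of the same strain were the positive control.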
# The depositor's hits bear a star; ? = inconclusive; . = not tested or not shown; [ ] = remark or other dose. Unless noted, the call rests on the fitted dose curve; in most records, active means well fitted curve in the direction sought with a large enough effect; inconclusive means small, poorly fitted or top-dose-only effect, or another doubt; inactive means no such curve, though single readings can be large; an effect the other way counts as inactive or inconclusive.
SMILES,LmPK inh,CHX counter,Shiga toxin inh,FBPA Giardia inh,NS1 function inh
CC1=C(C)CC(C(=O)NCCc2ccc(F)cc2)C(C(=O)O)C1 (centres undefined),1.0%,-3.4,-8.7,3.0%,13.2%
Cc1ccc(C)c(NC(=O)c2cc3ccccc3o2)c1,-4.2%,51.2*,75.2*,-0.9%,-25.1%
C/C(=N\NC(=O)c1nn(C)c(C)c1Br)c1ccc(NC(=O)C2CCCC2)cc1,-15.0%,40.6*,107.2*,.,-8.1%
Cc1ccc2c(C)c(C(=O)N3CCCCC3CO)oc2c1C (centres undefined),1.3%,20.8*,67.1*,15.8%,-24.3%
CC(=O)NCc1ccc(-c2nc3ccccc3s2)cc1,-28.5%,39.0*,57.8*,3.3%,-3.0%
CCN1C(C)=C(C(=O)OC)C(c2ccccc2)N2C(=O)[C@](O)(C(=O)OC)C(c3ccccc3)C(C(=O)c3ccccc3)=C12 (some centres undefined),.,.,.,-0.9%[12.9 µM],.
Cc1ccnc(NC(=O)/C=C/c2cccs2)c1,?,49.9*,97.4*,0.4%,-23.1%
C/C(=C\C(=O)c1ccc(C)o1)Nc1ccc2c(c1)OCO2,-2.2%,22.8*,49.3*,?,-2.6%
Cc1ccccc1N(CC(=O)N1CCCCCC1)S(C)(=O)=O,-5.0%,3.0,3.5,-0.9%,17.3%
COc1cc(-c2n[nH]c(=S)n2-c2ccc(Br)cc2)cc(OC)c1OC,?,-2.7,-14.2,?,1.9%
O=C(NCCN1CCOCC1)c1cc(-c2ccccc2)on1,-7.1%,22.0*,74.3*,-0.3%,-10.1%
O=C(Nc1ccc2c3c(cccc13)CC2)c1ccco1,1.8%,18.8*,52.9,-14.1%,-44.5%
Cc1ccc(NC(=O)CN(C)Cc2cccs2)cc1Cl,1.2%,15.7*,21.8,-8.4%,-15.6%
CC(=O)c1cccc(NC(=O)N2CCc3ccccc3C2)c1,-2.6%,25.3*,100.0*,-5.9%,-65.3%
CCN(CC)c1ccc(NC(=O)CN(C)Cc2cccs2)cc1,-5.5%,9.7,23.5,0.0%,-11.2%
Cc1ccc(NC(=O)C2C3CCCCC32)cc1[N+](=O)[O-] (centres undefined),0.0%,48.2*,57.7*,-4.7%,-1.3%
O=C(NCc1ccccc1)c1ccccc1-c1nc2ccccc2[nH]1,-1.7%,7.9,-5.1,3.0%,.
COc1ccc(-c2cc(C(=O)N3CC4(C)CC3CC(C)(C)C4)no2)cc1 (centres undefined),3.4%,-6.0,-11.0,-2.5%,-50.5%
Cc1cccc(NC(=O)C2C3CCCCC32)c1 (centres undefined),-3.4%,32.1*,24.7*,-3.5%,-4.0%
O=C(NCCCN1CCOCC1)c1cc(-c2ccccc2)on1,-8.8%,13.4*,136.6*,4.6%,-14.3%
Cn1cc(Cl)c(-c2n[nH]c(=S)n2C2CCCCC2)n1,20µM*,-3.2,-2.5,-4.8%,.
Cc1nc2cc(-c3ccc(Cl)cc3)nn2c(C)c1CCC(=O)NCc1ccco1,-5.4%,12.3,14.9,0.1%,-8.7%
O=C(/C=C/c1cccs1)Nc1nc(-c2ccccc2)cs1,1.6%,40.0*,62.7*,-11.9%,13.5%
COc1ccc(C(=O)N=c2sc3c(C)ccc(OC)c3n2C)cc1OC,-11.7%,12.0,26.7,-6.7%,-0.8%
COCCNC(=O)c1nc2ccccc2s1,-4.6%,23.8,44.3*,2.0%,-0.1%
SMILES,LmPK inh,CHX counter,Shiga toxin inh,FBPA Giardia inh,NS1 function inh
Cc1ccc(C(=O)OCC(=O)Nc2ccc3c(c2)OCO3)o1,1.9%,21.4,23.7,3.6%,1.2%
CCc1cccc(NC(=O)NC2CCCCC2)c1,2.2%,23.1*,43.7,8.8%,-52.2%
CC(=O)OC[C@@H]1O[C@H](C/C=N\OC[C@@H](C)[C@H](OCc2ccccc2)C(C)C)C=C[C@@H]1OC(C)=O,.,.,.,2.0%[12.9 µM],.
O=C(/C=C/c1cccs1)NC(=S)NNC(=O)Cc1cccs1,-1.5%,1.0,-3.5,?,13.7%
COc1ccc(OCC#CCN2CCCCCC2)cc1,-2.4%,11.7*,29.9,?,.
CCc1cccc(C)c1NC(=O)C1CCCN1C(=O)NCc1ccccc1 (centres undefined),3.0%,-1.7,-4.8,7.8%,9.9%
COc1ccc(-c2n[nH]c(=S)n2-c2ccc3c(c2)OCCO3)cc1,?,10.9,15.9,3.6%,12.9%
O=C(/C=C/c1ccccc1O)c1ccc(Cl)cc1,1.4%,41.2*,57.6*,-8.9%,-34.5%
O=C(CCSc1ccc(Cl)cc1)c1ccco1,1.5%,-2.1,11.4,-3.3%,6.0%
C=C1CCC(C2CC(=O)OC2=O)C(=O)CCC2C1CC2(C)C (centres undefined),.,.,.,5.6%,.
CC(C)Oc1ccc(C(=O)NC2CCCCC2)cc1,-11.0%,46.8*,65.3,-2.5%,4.0%
OC(COCc1ccccc1)CN1CCCCC1 (centres undefined),-0.3%,10.5,-4.6,-26.2%,8.5%
Cc1ccc(-n2c(-c3c(-c4ccccc4)noc3C)n[nH]c2=S)cc1,11.2µM*,-1.7,-3.8,6.4%,1.6%
NC(=O)c1ccccc1NC(=O)CCn1c(=S)oc2ccccc21,8.7%,-5.7,-6.1,3.1%,-1.1%
COCCn1c(-c2ccco2)nc2nc3ccccc3nc21,-6.1%,11.0,25.5,-8.0%,-13.3%
Cc1cc(C(=O)Nc2nc(-c3ccccn3)cs2)ccc1[N+](=O)[O-],0.0%,28.4*,72.1,?,5.4%
Cc1csc(NC(=O)c2ccc(C)c([N+](=O)[O-])c2)n1,-13.8%,41.9*,45.1,-24.4%,9.2%
O=C(c1ccc(Cl)cc1)N1CCC(c2nc(-c3cccs3)no2)CC1,7.5%,-1.7,1.5,5.3%,-39.4%
COC(=O)c1ccc(C(NC(=O)OCc2ccccc2)/C(F)=C/[C@@H](C)C(=O)NCc2nc3ccccc3s2)cc1 (some centres undefined),.,.,.,3.1%,.
CCCc1noc2c1/C(=N\O)CC(CC(C)SCC)C2 (centres undefined),1.7%,32.9*,19.2*,6.3%,-18.8%
COc1ccc(N2CCN(S(=O)(=O)c3ccc(OC)c(C(=O)N4CCCC4)c3)CC2)cc1,1.5%,-4.4,-1.2,7.4%,-12.9%
O=C(c1ccccc1-c1nc2ccccc2[nH]1)N1CCCCC1,-3.7%,0.9,1.6,7.0%,-5.2%
COc1ccc(-c2c(O)c3cc(O)cc(O)c3oc2=O)cc1,.,43.9*,71.2*,1.6%,.
O=C(/C=C/Nc1ccccc1O)c1ccco1,?,37.9*,63.1*,-7.4%,-75.1%
C/C(CC(=O)Nc1ccc(Cl)c(Cl)c1)=N\NC(=O)Cc1ccccc1,2.1%,-2.3,-15.0,-0.3%,7.7%
SMILES,LmPK inh,CHX counter,Shiga toxin inh,FBPA Giardia inh,NS1 function inh
C=CCOc1ccc(C(=O)NC2CCCCC2)cc1,-3.5%,21.0*,111.1*,0.2%,-57.7%
Cc1ccccc1-c1nc2ccccc2[nH]1,-16.5%,45.6*,95.4*,-2.4%,-10.8%
Cc1ccc(NC(=O)C2C3/C=C\CCCCC32)cc1 (centres undefined),2.9%,12.0*,17.5,-4.1%,13.8%
COc1ccccc1/C=C/C(=O)N1CCC(c2ccccc2)C1 (centres undefined),-1.0%,52.5*,71.3*,-1.8%,1.1%
O=C(NCCN1CCOCC1)c1cc(-c2cccs2)on1,6.2%,20.4*,56.6*,0.3%,2.7%
Cc1ccccc1S(=O)(=O)N(CC(O)CN1C(=O)NC(C)(C)C1=O)c1ccccc1 (centres undefined),-2.2%,-1.5,-11.4,-12.8%,7.8%
Cc1nc2oc3ccc(F)cc3c(=O)c2cc1C(=O)O,-21.4%,26.5*,30.4,-2.9%,-0.1%
CCOc1ccc(C(=O)N2CCCC(c3nc(-c4cccs4)no3)C2)cc1 (centres undefined),6.9%,27.7*,33.2*,-4.7%,-33.6%
